Results: paper PMC7819943, “Rice protein-binding microarrays: a tool to detect cis-acting elements near promoter regions in rice”
Whole data set: some 35,000 sequences, median “fluorescence intensity (a.u.)” near 10,000, cut for the highest 2% near 52,000. The full list was thinned out, with the highest values kept by preference.

Molecular target: T1, OsWOX13 (Oryza sativa, UniProt Q5QMM3 1-267)
T1 sequence: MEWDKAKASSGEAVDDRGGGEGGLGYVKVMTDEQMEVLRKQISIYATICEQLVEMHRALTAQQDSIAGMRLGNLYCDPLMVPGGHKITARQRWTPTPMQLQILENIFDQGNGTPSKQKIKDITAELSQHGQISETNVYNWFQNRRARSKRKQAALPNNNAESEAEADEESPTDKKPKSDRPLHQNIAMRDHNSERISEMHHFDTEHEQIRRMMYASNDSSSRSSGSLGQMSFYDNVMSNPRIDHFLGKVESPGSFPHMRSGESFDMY
Test: protein-binding microarray (RPBM); PBS, 2% BSA, 51.3 ng/ul salmon testes DNA, 50 uM zinc acetate, 200 nM TF, 25 C, 1 h; high values mean tight binding
Details: protein: recombinant; tags: N-terminal polyhistidine and DsRed monomer fusion (pET32a); label: CyDye5-dUTP incorporated in the synthesized complementary strand; 3' TTTTT single-stranded linker to array surface; dsDNA, one strand shown
How it was run: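 An Axon 4000B scanner gave the binding signal as per-feature fluorescence intensity in arbitrary units. This followed washing of a custom Agilent array that had been incubated for 1 h at 25 °C with 200 nM protein in PBS, 2% BSA, salmon testes DNA and 50 µM zinc acetate. The proteins were transcription factors fused at the N-terminus to polyhistidine and DsRed, expressed in E. coli BL21-CodonPlus and purified on Ni–NTA.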

Sequence | binding signal
TTTAATCACAAGCAAATCAATTAACTCATCCATACTCATCCGGAGTCACCTAGTGCAG | 24200 fluorescence intensity (a.u.)
AACTTGCATACCAGTGGAATTCTTCAGGCTGGTCATGGAGCGGAGTCACCTAGTGCAG | 65500 fluorescence intensity (a.u.)
ATTAATTATTAATTTACTTTTGACAATTACTAATTAGCCACGGAGTCACCTAGTGCAG | 56700 fluorescence intensity (a.u.)
TAATAACTTATACTGATATTGATTACTCCCTCCATCCCTACGGAGTCACCTAGTGCAG | 11800 fluorescence intensity (a.u.)
TGAAAGTAATTTGATGCTATAAGTCAAAGTTAAAGAGATGCGGAGTCACCTAGTGCAG | 3500 fluorescence intensity (a.u.)
TGGAATGATGTGATGGAAAAGTTGAAAGTTTGTGTGTGTACGGAGTCACCTAGTGCAG | 5390 fluorescence intensity (a.u.)
GTATGTGATTTTCTTTAATTAGAGTTCTTGCCTAAGGTTGCGGAGTCACCTAGTGCAG | 38300 fluorescence intensity (a.u.)
AATAAGGGACTTAATTAGTCTAGGTTAAACTGGATGTTGCCGGAGTCACCTAGTGCAG | 4640 fluorescence intensity (a.u.)
CTCCTTAATTTACTTATTTGTCTTTAATTGGTTCTCGCACCGGAGTCACCTAGTGCAG | 33700 fluorescence intensity (a.u.)
ATAAATTGATGCCCAATTTTCGAAGATGCTCATAGGGGTGCGGAGTCACCTAGTGCAG | 52500 fluorescence intensity (a.u.)
TACTTTGATTTGCACACAATCAAATGTACAGTAGTACATGCGGAGTCACCTAGTGCAG | 28500 fluorescence intensity (a.u.)
TGAATAATTGACAATTTAACCAGACCATTAATTAATTGTTCGGAGTCACCTAGTGCAG | 62400 fluorescence intensity (a.u.)
GGCGTTAATCACGTGATGGGCATGGATAGTGATTTAGATTCGGAGTCACCTAGTGCAG | 13900 fluorescence intensity (a.u.)
GAATATTAAACTTCCAAAACAGGTCCAAAGCTATGTTCTTCGGAGTCACCTAGTGCAG | 57500 fluorescence intensity (a.u.)
TGTCACAGGTAAATCACTGCAATTAGCGAGTCATGGCTCACGGAGTCACCTAGTGCAG | 8530 fluorescence intensity (a.u.)
TAGGTGATTAGTTGATTAATTAATCTTGAGCTCCTCCTAACGGAGTCACCTAGTGCAG | 58800 fluorescence intensity (a.u.)
CAACAGATTAATGACATGTCAACAGCTGCATGCTCTAGCTCGGAGTCACCTAGTGCAG | 14200 fluorescence intensity (a.u.)
ATTAATTATGTCATAAACTGTTGTTGATTTGTGCCAGTTTCGGAGTCACCTAGTGCAG | 39500 fluorescence intensity (a.u.)
CAACAGGATTGGAAGTGATCAGAGACAGGCAATGAAATCCCGGAGTCACCTAGTGCAG | 8460 fluorescence intensity (a.u.)
CTAGTAATAACACTGACATCAATTAGCAATTTAGCATCCGCGGAGTCACCTAGTGCAG | 13200 fluorescence intensity (a.u.)
AGACTATTTACAAAACTAATTACATAAATGAAAGCTAACTCGGAGTCACCTAGTGCAG | 5260 fluorescence intensity (a.u.)
AATTTAATTAATTATGACTTCAGCTTGGTAGGTTCAGTTGCGGAGTCACCTAGTGCAG | 53000 fluorescence intensity (a.u.)
TAGTAGATTGATTTCCTTAACCGAATATAGCAGGAATCCGCGGAGTCACCTAGTGCAG | 52900 fluorescence intensity (a.u.)
GCCAAATTGACAGAGTTACCTCGCTATATAAGGCTGCCCACGGAGTCACCTAGTGCAG | 57600 fluorescence intensity (a.u.)
TGGTTATTATATTGATTATAGATAATTTGAAGTTAGTAGTCGGAGTCACCTAGTGCAG | 31500 fluorescence intensity (a.u.)
GATAGATAGATAGATAGATAGATAGATAGATACTAGTACACGGAGTCACCTAGTGCAG | 37000 fluorescence intensity (a.u.)
ATCGTGATTGATGGCATTGGTATAGATTTCGAGCATTGGCCGGAGTCACCTAGTGCAG | 63900 fluorescence intensity (a.u.)

Sequence | binding signal
CTATCTCATTGCTTAATTGGTCATATAATTGGGCTGAGTGCGGAGTCACCTAGTGCAG | 16900 fluorescence intensity (a.u.)
CTCTCGCTCGCCATGATTGATCGAGCTCCACCTGCCAATTCGGAGTCACCTAGTGCAG | 12900 fluorescence intensity (a.u.)
TTTGATTTGATTCGTGTGCTCCCCGCCGCCTTCGATCCCTCGGAGTCACCTAGTGCAG | 43600 fluorescence intensity (a.u.)
ACTATCGTAGGTAGCCAATCAATTTAACATTTCACTCAAGCGGAGTCACCTAGTGCAG | 3630 fluorescence intensity (a.u.)
TTTGTGATTAAGCTCTTGGTCTCGTCTCCGCGAGCTCAGCCGGAGTCACCTAGTGCAG | 5540 fluorescence intensity (a.u.)
GGGTGCTGAAATTGATATACGATCAATTGTTGTCGGTGATCGGAGTCACCTAGTGCAG | 14000 fluorescence intensity (a.u.)
CTGTAATCTTGCTGATTGAATTCTATTTTGATGTGCAGAGCGGAGTCACCTAGTGCAG | 44800 fluorescence intensity (a.u.)
ATGAAATGATTTGATTGAAATATTATGAAATGATTTGAGACGGAGTCACCTAGTGCAG | 39500 fluorescence intensity (a.u.)
AATGTCTGCAATTAATCAATCTGTTAATCTGTTATTAGTACGGAGTCACCTAGTGCAG | 21900 fluorescence intensity (a.u.)
GGGTTTCAATCATTTAGGTGGACGTCCACTCATTTATTGCCGGAGTCACCTAGTGCAG | 16200 fluorescence intensity (a.u.)
TTTCTTTTGAAATTGATTACAATCTACATAAGGAGAGTCGCGGAGTCACCTAGTGCAG | 16500 fluorescence intensity (a.u.)
AAACCTATGACAATCAACCTTTTGACTGTCATACTAGCTCCGGAGTCACCTAGTGCAG | 9360 fluorescence intensity (a.u.)
AATGACTGATTAATTAGGCTTAATAAATTCATCTCGCAGTCGGAGTCACCTAGTGCAG | 59600 fluorescence intensity (a.u.)
AGACAATGATAGTGATAATTAACAAATTCAGTTTAAGATCCGGAGTCACCTAGTGCAG | 19700 fluorescence intensity (a.u.)
TCTTGACACCGGCCGGATTGATCTATCATCCATCCATCGACGGAGTCACCTAGTGCAG | 12300 fluorescence intensity (a.u.)
TTCCGGCCTAGATTGAATCTGGGTTTAACCGTAAGAGTCCCGGAGTCACCTAGTGCAG | 6260 fluorescence intensity (a.u.)
CTATATCTTGATGCTTTGTTGATTAGTACCATGGATTGGCCGGAGTCACCTAGTGCAG | 6900 fluorescence intensity (a.u.)
TTATTTAATTTAGAAAATTGGAGTTACCAGTTGTTCAGTTCGGAGTCACCTAGTGCAG | 19500 fluorescence intensity (a.u.)
ATAATAAGTTAAAACCTAATCAATCATACGCTAATGACTTCGGAGTCACCTAGTGCAG | 6780 fluorescence intensity (a.u.)
AATTGATTATTCCTAACAACATTCCGCGGATTAATTTTCTCGGAGTCACCTAGTGCAG | 15500 fluorescence intensity (a.u.)
GATGGTCTATTAGTCCGTGATTAATTAAGTATTAGCTATTCGGAGTCACCTAGTGCAG | 8910 fluorescence intensity (a.u.)
TTTTAGATTGGGTTATTTATAAGGCTAAGTTTTAATTTAACGGAGTCACCTAGTGCAG | 4150 fluorescence intensity (a.u.)
CAATTATCAATCAGTCTGAAATCTTGCATTTGCATTTGCACGGAGTCACCTAGTGCAG | 22400 fluorescence intensity (a.u.)
TAAAACTATTTAATTACCAAACTATTCACGTGATGAGATGCGGAGTCACCTAGTGCAG | 14900 fluorescence intensity (a.u.)
GACATATTGTCACCGGTTTTGATTAGTTGTGGATATCTGGCGGAGTCACCTAGTGCAG | 6960 fluorescence intensity (a.u.)
TGATTAAATTGCTTTAACTTTTATTTAATTTGTAGAAAATCGGAGTCACCTAGTGCAG | 22500 fluorescence intensity (a.u.)
CAAACTAGATTTGTTGCTAAATTGAATTGTTATGTCATTACGGAGTCACCTAGTGCAG | 22800 fluorescence intensity (a.u.)
